Source: PubChem BioAssay (several laboratories)
BioA inh: blocks M. tuberculosis BioA enzyme activity; purified M. tuberculosis BioA enzyme, plate reader; inhibition, % at 9.99 µM; AID 602481; 360,000 compounds, 0.096% hits; in the data active means inhibition above about 40%
TcdB GH inh: blocks C. difficile toxin B glycohydrolase activity; P18177; TcdB glycohydrolase enzymatic assay, plate reader; inhibition, % at 9.99 µM; 350,000 compounds, 0.24% hits; AID 652162; in the data active means inhibition above about 10%
Yp Topo-I inh: blocks Yersinia pestis topoisomerase I activity | Y. pestis Topo-I cleavage product accumulation, plate reader | activity, % at 10 µM | 360,000 compounds, 0.064% hits | AID 504884; in the data active means activity above about 50%, passing the limit was not always enough
PfHsp40 rescue: compounds rescuing yeast from Plasmodium falciparum HSP40 toxicity; S. cerevisiae expressing PfHsp40, growth rescue, ATP luminescence; 340,000 compounds, 0.68% hits; AID 504582; growth rescue, % at 12.5 µM; in the data active means growth rescue above about 28%, passing the limit was not always enough;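 further: yeast W303a lacking pdr1 and pdr3 grown in galactose medium; growth measured after three days at 30 °C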
Vc quorum ag: induces V. cholerae light production without autoinducers; V. cholerae BH1578 lux reporter, luminescence, 6 h; activation, % at 18.7 µM; 350,000 compounds, 0.16% hits; AID 588436; in the data active means activation mostly above about 9.7%, no sharp cut-off
VHR inh abs: DUSP3 (human) phosphatase inhibition | P51452 | recombinant VHR phosphatase, pNPP absorbance | inhibition, % at 13.3 µM | 290,000 compounds, 0.52% hits | AID 1654; in the data active means inhibition above about 50%
The depositor's hits bear a star; i = inactive; · = no result shown. Only some compounds are listed: those with a hit (about 1.2% of all), similar ones and a draw of the others.

SMILES	BioA inh	TcdB GH inh	Yp Topo-I inh	PfHsp40 rescue	Vc quorum ag	VHR inh abs
CCC(=O)Nc1ccc2c(c1)C(=O)N(C)C[C@H](OC)[C@@H](C)CN(C(=O)NC(C)C)[C@@H](C)CO2	-1	0	·	·	·	·
CCCn1c(O)c(N=NC(=O)CNC(=O)/C=C/c2ccc(OC)cc2)c2ccccc21	1	-2	20	1	80*	12
CS(=O)(=O)N1CCCC(C(=O)Nc2c(F)cccc2F)C1 (stereo not drawn)	0	1	-1	0	0	4
COc1ccc(NC(=O)CN2CCN(c3nc(-c4cccc(OC)c4)cs3)CC2)cc1	-2	·	-4	-1	0	25
COc1ccccc1N1CCN(C(=O)c2nn(C)c3c2CS(=O)(=O)c2ccccc2-3)CC1	-1	1	16	1	1	50*
CC(=O)c1ccc(O)c(CSc2nncn2C)c1	·	1	-2	-1	i	36
CC1CC(C)CN(C(=O)C2CCC(CNc3c(N4CCCCC4)c(=O)c3=O)CC2)C1 (stereo not drawn)	·	1	6	53*	-2	2
O=C(Cn1nc(C(=O)O)c2ccccc2c1=O)Nc1cc(Cl)cc(Cl)c1	1	1	-4	-1	0	25
O=C(NCC(=O)N(c1ccccc1)C(C(=O)NC1CCCC1)c1cccnc1)c1cccs1 (stereo not drawn)	-1	·	-1	0	2	53*
COc1ccc(NC(=O)CN2CCN(C(=O)C3CCCO3)CC2)c(OC)c1 (stereo not drawn)	0	2	2	0	i	17
O=c1c([N+](=O)[O-])cccn1Cc1cccc(Br)c1	2	1	-6	0	46*	-9
Nc1ccc(OC(=O)Nc2ccc(O)cc2)cc1	1	12*	-3	0	1	8
C/C(=N\OCC(=O)N/N=C/c1ccccc1O)c1cccs1	2	·	15	2	33*	-25
Cc1cccc(C)c1OCc1cc(C(=O)N2CCN(Cc3nccn3C)CC2)no1	-2	1	5	0	-1	58*
O=C1c2ccccc2C2=Nc3ccccc3SC(c3cccc(F)c3)C12 (stereo not drawn)	0	·	-22	281*	0	-8
O=c1c(-c2ccc(Cl)cc2)coc2c(CN3CCOCC3)c(O)ccc12	1	·	0	0	1	-5
Cc1cc(C(=O)NCC2CCCO2)sc1C (stereo not drawn)	-1	0	8	-2	i	·
Cc1[nH]n(-c2ccccc2)c(=O)c1N=Nc1nccs1	·	·	6	36*	0	0
O=C(COC(=O)c1ccc(O)cc1)NC1CCCC1	-3	1	-6	3	i	2
Cc1cc(N/N=C/c2cccc([N+](=O)[O-])c2)nc(-n2nc(C)cc2C)n1	0	1	11	4	0	20
Cc1cc(C(=O)OCC(=O)Nc2c(Cl)cccc2Cl)c(C)o1	-2	1	7	0	i	·
COc1cc(SC)ccc1C(=O)OCC(=O)NC(=O)NC(C)C	·	0	11	-1	0	10
Cc1ccccc1NC(=O)N1C2CCCC1CC(NC(=O)C(C)(C)C)C2 (stereo not drawn)	-1	·	3	-1	6	10
CC(=O)c1ccc(OCc2cc(C(=O)N3CCC[C@H]3CO)no2)cc1	-2	-2	-9	1	-2	60*
COc1cccc2sc(N(CCCN(C)C)C(=O)c3ccc(S(=O)(=O)N4CCc5ccccc5C4)cc3)nc12	0	1	-15	-1	-1	2
SMILES	BioA inh	TcdB GH inh	Yp Topo-I inh	PfHsp40 rescue	Vc quorum ag	VHR inh abs
Cc1cc(OCC(=O)N2CCC(C(=O)O)CC2)c2c(C)cc(=O)oc2c1	-1	1	10	-1	0	12
CC1(C)CC(=O)/C(=N/Nc2ccc(Cl)cc2)CO1	-1	-1	-5	1	i	1
CCCC(C(=O)NCC1CCCO1)N(C(=O)CNS(=O)(=O)c1ccccc1)c1ccc(F)cc1 (stereo not drawn)	-1	1	16	-1	0	58*
O=C(C1CCN(C2CC(=O)N(c3cccc(Cl)c3)C2=O)CC1)N1CCCC1 (stereo not drawn)	1	·	-3	468*	i	22
CCCCCCCn1c(NC(=O)CC)nc2ccccc21	3	3	18	93*	-1	9
CC1=NC(C)(C)Cc2c(C)cccc21	0	2	-4	0	-1	12
O=C1OCCC1Sc1nnc(-c2ccccc2Cl)n1Cc1ccccc1 (stereo not drawn)	·	1	-3	0	0	2
O=C(c1cc2cc(Cl)ccc2[nH]1)N1CCc2ccccc2C1	0	0	-1	1	0	5
O=C(N/N=C/c1c[nH]c2ccccc12)c1ccccc1Cl	1	3	-1	0	1	57*
CCOc1ccccc1NC(=S)NC(=O)c1ccco1	-1	1	16	75*	i	17
CCOc1ccc2ccccc2c1/C=N\NC(=O)OC	0	-9	-2	-1	0	7
Cc1csc(CN(C)C(=O)C2CCC(=O)N(CCN(C)C)C2)n1 (stereo not drawn)	0	0	-5	-1	0	60*
FC(F)(F)c1ccc(CN2CCCCCC2)cc1	·	0	2	2	-2	52*
C[C@@H]1C=C[C@](Cc2ccccc2)(C(=O)NCC2CC2)N1C(=O)c1ccccc1	-1	11*	-5	-1	i	8
Cc1ccc(C(=O)NCCc2sc(C)nc2C)cc1	1	·	-3	0	0	23
COc1ccc(-c2n[nH]c3c2C(c2ccc(OC)c(OC)c2)N(c2ccccc2)C3=O)cc1 (stereo not drawn)	65*	·	3	-1	0	4
CCCn1c(=O)c(C(=O)NCCc2ccccc2)c(O)c2ccccc21	-2	0	-2	-1	1	54*
ClCC(CNCc1ccccc1)c1ccccc1 (stereo not drawn)	-2	12*	8	0	i	·
O=c1c2ccccc2nc(-c2ccc(Cl)c(Cl)c2)n1O	-1	·	11	1	1	29
COc1ccc(CN2CCNCC2)cc1	-1	0	3	-1	0	60*
O=[N+]([O-])c1ccc(NCCOc2ccccc2Cl)nc1	-2	2	0	4	i	4
COc1cccc(-c2sc3ccc(OC)cc3c2-c2ccc(OCCN3CCCC3)cc2)c1	-2	·	-21	40*	i	·
O=C(/C=C/c1ccccc1)Nc1cccnc1Cl	5	16*	-1	0	i	13
COc1ccc(Br)cc1CNC(=O)Cn1nc(C)n2cccc2c1=O	-3	1	1	0	0	56*
CCc1sc(N(C(=O)Cc2ccccc2)c2ccccc2)nc1-c1ccccc1	0	·	7	1	i	-10
O=C(Nc1ccc(N2CCN(c3ccc(O)cc3)CC2)cc1)Oc1ccccc1	-3	-1	-14	1	i	8
CC(=NO)C1CCC2C3CCC4=CC(=NO)CCC4(C)C3C(=O)CC12C (stereo not drawn)	0	1	9	-1	i	·
CNC(=O)C[C@H]1C(=O)N(C2CCCCC2)C[C@@H]1C	·	1	6	·	0	·
